Out of some 360,000 compounds screened, about 10,000 (2.8%) were called active. About 4% were inconclusive and are not listed. Calls follow the shape of the dose curve; as a rule, active = well fitted inhibition curve with a large enough effect; inconclusive = small, poorly fitted or top-dose-only effect; inactive = flat fitted curve, though single readings scatter. Many of the other results were omitted from the sample, so actives are more common in it than they were.
Target: Serine/threonine-protein kinase PLK1 (Homo sapiens) (UniProt P53350)
Assay: qHTS for Inhibitors of PLK1-PDB (polo-like kinase 1 - polo-box domain): Primary Screen; also: nearly all actives have a fitted effect of over 65% in size; as to max response, negative = inhibition: series mostly up to about 57 µM
Conditions: Plk1 PBD binding of FITC phosphopeptide, fluorescence polarization
% is scaled to controls: 0 for no effect and ±100 for the full control effect; potency is read from the fitted curve at half-maximal effect.

Serine/threonine-protein kinase PLK1 (Homo sapiens), sequence (P53350 whole entry, looked up, the tested form may be a part): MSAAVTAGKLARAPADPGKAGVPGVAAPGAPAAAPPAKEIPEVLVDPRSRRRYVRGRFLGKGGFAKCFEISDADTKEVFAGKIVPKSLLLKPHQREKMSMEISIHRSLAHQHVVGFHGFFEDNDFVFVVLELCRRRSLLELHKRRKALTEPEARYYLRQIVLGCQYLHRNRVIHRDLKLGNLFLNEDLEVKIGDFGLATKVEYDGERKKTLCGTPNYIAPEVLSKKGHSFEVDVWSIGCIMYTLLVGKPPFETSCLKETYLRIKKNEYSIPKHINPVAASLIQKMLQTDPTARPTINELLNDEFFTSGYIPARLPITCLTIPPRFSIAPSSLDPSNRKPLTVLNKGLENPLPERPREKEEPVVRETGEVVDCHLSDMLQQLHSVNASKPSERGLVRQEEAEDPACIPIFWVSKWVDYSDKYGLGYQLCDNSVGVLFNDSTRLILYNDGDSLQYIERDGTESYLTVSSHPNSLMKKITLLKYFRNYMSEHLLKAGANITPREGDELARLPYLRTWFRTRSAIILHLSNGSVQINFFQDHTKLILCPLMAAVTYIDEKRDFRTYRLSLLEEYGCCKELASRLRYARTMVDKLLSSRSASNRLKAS

SMILES | max response, negative = inhibition | Potency
COc1cc(-c2n[nH]c(=S)n2Cc2ccccc2)cc(OC)c1OC | -6.45% (inactive) | 
O=C(NC(=S)Nc1ccc(Cl)c(C(=O)O)c1)c1cncc(Br)c1 | -11.2% (inactive) | 
O[C@@H]1C[C@H](c2ccccc2)N(Cc2cccs2)C[C@H]1n1cc(C2CC2)nn1 | -0.363% (inactive) | 
CN(C)CCOc1cccc(Br)c1 | -4.17% (inactive) | 
O=C(Cn1nnc(N2CCCCC2)n1)c1ccc(Cl)c(Cl)c1 | -14.1% (inactive) | 
CCOC(=O)C1CCCN(C(=O)c2ccc(C)c(F)c2)CC1 (stereo not given) | -7.52% (inactive) | 
COc1ccc(C(=O)CCc2ccccc2O)c(OC)c1 | -0.281% (inactive) | 
C[C@@H]1CN([C@H](C)CO)C(=O)c2cc(Br)cnc2O[C@@H]1CN(C)Cc1cncnc1 | -13.8% (inactive) | 
O=C(O)c1ccc2c(=O)n3c(nc2c1)/C(=C/c1ccc(OC(F)F)cc1OC(F)F)CC3 |  | 10.6 µM (active)
c1ccc2c(c1)nnn2-c1ccncc1 | -7.91% (inactive) | 
CC(=O)c1nn(-c2ccccc2)c(=Nc2ccccc2)cc1C | -4.39% (inactive) | 
COC(=O)c1cccc(NC(=O)c2cccc(N3C(=O)CCC3=O)c2)c1 | -2.1% (inactive) | 
O=C(NC1CCCC1)C1c2ccccc2OCC(=O)N1CC(F)(F)F (stereo not given) | -3.82% (inactive) | 
CCC(C)(C)NC(=O)C(c1ccc(OC)cc1)N(C(=O)CCC(=O)Nc1cc(C)on1)c1ccc(OC)cc1OC (stereo not given) | -9.49% (inactive) | 
O=C(Nc1ccccc1)c1cc2ccccc2[nH]1 | 0% (inactive) | 
COc1ccc(N)c(C)c1 | -0.841% (inactive) | 
Cc1ccc(S(=O)(=O)N2CCN(S(=O)(=O)N3CCOCC3)CC2)cc1 | -4.72% (inactive) | 
COc1ccc(C(C[N+](=O)[O-])n2nc(C)cc2C)cc1 (stereo not given) |  | 26.7 µM (active)
CCN(CC(=O)Nc1cccc(S(=O)(=O)N2CCCCC2)c1)Cc1ccccc1 | 1.36% (inactive) | 
Cc1ccc(NN=Nc2nc3c([nH]2)c(=O)n(C)c(=O)n3C)cc1 |  | 23.8 µM (active)
Cc1cccc(C)c1NC(=O)CSc1nc2c([nH]1)c(=O)n(C)c(=O)n2C | -5.89% (inactive) | 
Cc1noc(C)c1-c1ccc(C(=O)NCc2ccncc2)c2occc12 | -3.63% (inactive) | 
CCOC(=O)C1=CCC(c2ccc(F)cc2)N(S(=O)(=O)c2ccc(C)cc2)C1 (stereo not given) | -10.4% (inactive) | 
C=CS(=O)c1sc(Cl)c(N2CCOCC2)c1[N+](=O)[O-] (stereo not given) |  | 1.34 µM (active)
O=C(Oc1ccccc1Cl)c1ccc(N2CCOCC2)c([N+](=O)[O-])c1 | -14.3% (inactive) | 

— PubChem BioAssay AID720504 (National Center for Advancing Translational Sciences (NCATS), 2013)
